“And” between values parts separate entries of the source, which are not always exact repeats. Equal entries are not always repeated. Some compounds were tested as several samples or in several runs, with calls that do not always agree. The source made the active and inactive calls. The calls were made as follows: active = hit-call score of the fitted dose curve at least 0.9, where 1 is the maximum; inactive = score below 0.9.

The assay can be described thus: CCTE_Shafer_MEA_dev_network_spike_duration_std: CCTE's Neural Network Formation Assay for Standard Deviation of Network Spike Duration, Shafer Lab (AID 2284052).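 Also: hits are decreases in network spike duration SD versus DMSO vehicle.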 How it is done: CCTE_Shafer_MEA_dev assay is conducted using Axion Biosystems 48 well microelectrode array (MEA) plates and Maestro recording system. Each well of the MEA plate contains a grid of 16 microelectrodes embedded in the culture surface. Electrically active cells, such as neurons, can be cultured over the electrodes, and electrical activity in these cells can be recorded extracellularly. The spontaneous firing of neurons is captured from each electrode on a microsecond timescale providing both temporally and spatially precise data. […] The CCTE_Shafer_MEA_dev assay uses primary cultures of rat cortical neurons. Recordings are made on days post-plating 5, 7, 9 and 12. As these cultures mature over time, neural networks develop functional activity and form cohesive networks in which electrical activity can be highly coordinated. CCTE_Shafer_MEA_dev_network_spike_duration_std is 1 of 19 assay components of the CCTE_Shafer_MEA_dev assay. It measures the standard deviation of the duration of network spikes (temporally-clustered groups of action potential firing across multiple electrodes) during a recording in a microelectrode array (MEA) using Axion Biosystems Maestro 768 channel amplifier with the AxIS adaptive spike detector. To collapse across multiple recordings made on days post-plating 5, 7, 9 and 12, the trapezoidal area-under-the-curve of the component is calculated.Data from the assay component CCTE_Shafer_MEA_dev_network_spike_duration_std was analyzed into 1 assay endpoint. This assay endpoint, CCTE_Shafer_MEA_dev_network_spike_duration_std, was analyzed in the negative analysis fitting direction relative to DMSO as the negative control and baseline of activity. Using a type of functional reporter, gain or loss-of-signal activity can be used to understand electrical activity.
On the day prior to culture, each well was coated thoroughly with 150 uL of 0.05% polyethyleneimine (PEI, Sigma Cat P3143) in 50 mM HEPES (Sigma Cat H7523) at a pH of 8. The plate was incubated at 37C for one hour. PEI was rinsed out with 500 uL of sterile water three times. Plates were stored at 4C until the day of culture. This culture was plated at a seeding density of 1.5 x 10^5 cells/well on a 48-well MEA plate, prepared as described above. Cells were administered via a 25 uL media/laminin ([…]; Sigma Cat L2020-1MG) drop directly onto the microelectrode array, as adding the cells with the laminin results in better attachment than pre-coating with laminin. After 2 hours, an additional 475 uL of cortical media was added and the cells returned to the incubator. Exposure starts at day 0 of plating and is continued over twelve days of network development until the experiment is terminated. Cells are fed with fresh medium on DIV 5 and 9, following the recordings on those days. The entire volume of media in the well is exchanged and any vehicle or compound treatment is renewed. Complete details are found in OP-NHEERL/ISTD/SBB/TJS/2015-03-r0 (available on request, email shafer.tim@epa.gov). Measurement of the electrical activity is non-invasive, and recordings can be made from the same plate over multiple different days of the culture. In cortical neurons, this allows for the measurement of extracellular action potentials over the period during which networks form in the MEA plate.
For `COP(=S)(OC)Oc1ccc([N+](=O)[O-])c(C)c1`, the outcome was inactive.

As a reminder, the AC50 is the midpoint of the concentration-response curve, whichever way the signal moves. Regarding `CC1(C)C(C=C(Cl)Cl)C1C(=O)OC(C#N)c1cccc(Oc2ccccc2)c1` (configuration not stated), the AC50 is 2.2 µM (active) and the call was inactive.

As for `CCCN(CC)CC1COC2(CCC(C(C)(C)C)CC2)O1` (configuration not stated), the AC50 was 0.0662 µM (active).

As for `CNC(=O)Oc1cccc2ccccc12`, the compound was classed as inactive.

Regarding `CCNC(=O)NC(=O)C(C#N)=NOC`, the result was inactive.

As to `CCOP(=O)(OCC)Oc1nc(Cl)c(Cl)cc1Cl`, the concentration at half-maximal activity (AC50) was 2.98 µM (active) and the call was inactive.

Take `C=C(C)CN(CC)c1c([N+](=O)[O-])cc(C(F)(F)F)cc1[N+](=O)[O-]`: the AC50 is 13.1 µM (active).

Regarding `CC(C)=CC1C(C(=O)OCc2coc(Cc3ccccc3)c2)C1(C)C` (configuration not stated), the compound was classed as inactive.

For the compound `CO/N=C(/C1=NOCCO1)c1ccccc1Oc1ncnc(Oc2ccccc2Cl)c1F`, the AC50 is 0.889 µM (active).

Take `CCOC(=O)C(C)OC(=O)c1cc(Oc2ccc(C(F)(F)F)cc2Cl)ccc1[N+](=O)[O-]` (configuration not stated): the result was inactive.

As for `CN/C(=N\[N+](=O)[O-])NCc1cnc(Cl)s1`, the compound was classed as inactive.

With `CS(=O)(=O)c1cc(C(F)(F)F)ccc1C(=O)c1cnoc1C1CC1`, the call was inactive.

`N#CN=C1SCCN1Cc1ccc(Cl)nc1`: the result was inactive.

On to `CCSC(=O)N1CCCCCC1`, for which the result was inactive.

On to `CC1(C)C(C(=O)OC(C#N)c2cccc(Oc3ccccc3)c2)C1(C)C` (configuration not stated), for which the outcome was inactive.

Regarding `O=C(Nc1ccccc1-c1ccc(Cl)cc1)c1cccnc1Cl`, the result was inactive and the concentration at half-maximal activity (AC50) was 1.14 µM (active).

Turning to `COC(=O)N(C(=O)N1CO[C@@]2(C(=O)OC)Cc3cc(Cl)ccc3C2=N1)c1ccc(OC(F)(F)F)cc1`, the compound was called inactive.

Take `CS(=O)(=O)c1ccc(C(=O)C2C(=O)CCCC2=O)c([N+](=O)[O-])c1`: the compound was called inactive.

As for `CC(C)(C)C(=O)C(Oc1ccc(Cl)cc1)n1cncn1` (configuration not stated), the outcome was inactive.

Regarding `COP(=O)(OC)O/C(C)=C/C(=O)N(C)C`, the call was inactive.

Consider `Cc1c(COC(=O)[C@@H]2[C@H](/C=C(\Cl)C(F)(F)F)C2(C)C)cccc1-c1ccccc1`, for which the AC50 is 2.29 µM (active) and 2.33 µM (active).

Turning to `O=C1C2CC=CCC2C(=O)N1SC(Cl)(Cl)Cl` (configuration not stated), the call was inactive.

Turning to `CCN(CC)c1nc(C)cc(OP(=S)(OC)OC)n1`, the result was inactive.

In the case of `COP(=S)(OC)SCn1nnc2ccccc2c1=O`, the result was inactive.

The values are drawn from PubChem BioAssay (EPA / NIEHS).
